{"source": "PubChem BioAssay (Tox21)", "target": "Beta-2 adrenergic receptor (Homo sapiens) (UniProt P07550)", "sequence (P07550 whole entry, looked up)": "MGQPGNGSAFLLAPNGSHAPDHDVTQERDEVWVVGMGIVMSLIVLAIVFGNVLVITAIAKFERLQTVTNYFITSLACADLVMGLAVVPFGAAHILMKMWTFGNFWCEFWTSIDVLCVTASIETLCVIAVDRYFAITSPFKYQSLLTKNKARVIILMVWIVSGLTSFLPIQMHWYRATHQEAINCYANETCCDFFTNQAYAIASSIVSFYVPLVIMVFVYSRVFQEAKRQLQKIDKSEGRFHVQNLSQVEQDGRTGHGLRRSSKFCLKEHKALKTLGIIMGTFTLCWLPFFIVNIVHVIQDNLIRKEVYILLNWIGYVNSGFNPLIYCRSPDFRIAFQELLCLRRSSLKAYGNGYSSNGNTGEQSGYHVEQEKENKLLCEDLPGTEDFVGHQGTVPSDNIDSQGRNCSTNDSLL", "assay": "Adrenergic beta2 receptor (ADRB2) small molecule agonists, cell-based qHTS assay (AID 1963593)", "conditions": "CHO-ADRB2 cells, cAMP HTRF, 30 min; series mostly up to 92.4 µM", "method_in_brief": "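CHO cells stably over-expressing ADRB2 were plated overnight at 37C, then dosed with compounds plus a stimulation mix containing 100uM IBMX and 25uM Ro-20-1724 for 0.5hr at room temperature. cAMP was measured by HTRF competition, 1hr.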", "note": "Inconclusive results are not listed. Entries that show only a call come without a potency. Active and inactive are the calls of the source. Calls follow the shape of the full dose curve. Potency is read from the fitted curve at half-maximal effect."}
{"molecule": "C=CC(=O)OCC(COC(=O)C=C)(COC(=O)C=C)COC(=O)C=C", "values": [{"measurement": "Potency", "result": "24.3 µM (active)"}]}
{"molecule": "CSCCCN=C=S", "values": [{"measurement": "Potency", "result": "inactive"}]}
{"molecule": "CC(C)(COCC1CO1)COCC1CO1", "note": "(stereo not drawn)", "values": [{"measurement": "Potency", "result": "inactive"}]}
{"molecule": "CC(=O)C(Cl)C(=O)N(C)C", "note": "(stereo not drawn)", "values": [{"measurement": "Potency", "result": "inactive"}]}
{"molecule": "Oc1cccc(-c2ccccc2)c1", "values": [{"measurement": "Potency", "result": "inactive"}]}
{"molecule": "O=C(NC(=O)c1c(F)cccc1F)Nc1cc(Cl)c(Oc2ncc(C(F)(F)F)cc2Cl)c(Cl)c1", "values": [{"measurement": "Potency", "result": "inactive"}]}
{"molecule": "C1CCNCC1", "values": [{"measurement": "Potency", "result": "inactive"}]}
{"molecule": "CC(C)[C@H](C(=O)OC(C#N)c1cccc(Oc2ccccc2)c1)c1ccc(OC(F)F)cc1", "note": "(stereo partly drawn)", "values": [{"measurement": "Potency", "result": "inactive"}]}
{"molecule": "N#CSCc1ccccc1", "values": [{"measurement": "Potency", "result": "inactive"}]}
{"molecule": "CC(C)CCCCCCCOC(=O)c1ccccc1C(=O)OCCCCCCCC(C)C", "values": [{"measurement": "Potency", "result": "inactive"}]}
{"molecule": "O=C(N[C@H]1N=C(c2ccccc2F)c2cccc3c2N(CC3)C1=O)c1cc2ccccc2[nH]1", "values": [{"measurement": "Potency", "result": "inactive"}]}
{"molecule": "CC(=O)CN(CC(C)=O)N=O", "values": [{"measurement": "Potency", "result": "inactive"}]}
{"molecule": "CCC[N+](CCC)(CCC)CCC", "values": [{"measurement": "Potency", "result": "inactive"}]}
{"molecule": "CNP(=O)(OC)Oc1ccc(C(C)(C)C)cc1Cl", "note": "(stereo not drawn)", "values": [{"measurement": "Potency", "result": "inactive"}]}
{"molecule": "OC(c1ccccc1)(c1ccccc1)C1CCNCC1", "values": [{"measurement": "Potency", "result": "inactive"}]}
{"molecule": "ClC(Cl)C(Cl)Cl", "values": [{"measurement": "Potency", "result": "inactive"}]}
{"molecule": "CCN(CC)c1c([N+](=O)[O-])cc(C(F)(F)F)c(N)c1[N+](=O)[O-]", "values": [{"measurement": "Potency", "result": "inactive"}]}
{"molecule": "O=C(NC(=O)c1c(F)cccc1F)Nc1cc(Cl)c(F)c(Cl)c1F", "values": [{"measurement": "Potency", "result": "inactive"}]}
{"molecule": "ClP(Cl)(Cl)(Cl)Cl", "values": [{"measurement": "Potency", "result": "inactive"}]}
{"molecule": "COc1ccc(-c2ccccc2)cc1NNC(=O)OC(C)C", "values": [{"measurement": "Potency", "result": "inactive"}]}
{"molecule": "N#CCCl", "values": [{"measurement": "Potency", "result": "inactive"}]}
{"molecule": "O=C(O)CCCCCCNC1c2ccccc2CCc2ccccc21", "values": [{"measurement": "Potency", "result": "inactive"}]}
{"molecule": "CCCCC(CC)COC(=O)OOC(C)(C)C", "note": "(stereo not drawn)", "values": [{"measurement": "Potency", "result": "inactive"}]}
{"molecule": "COc1ccc2c(c1OC)C(=O)O[C@H]2[C@@H]1c2cc3c(cc2CCN1C)OCO3", "values": [{"measurement": "Potency", "result": "inactive"}]}
{"molecule": "CC(C)(C)c1ccc(CSc2cnn(C(C)(C)C)c(=O)c2Cl)cc1", "values": [{"measurement": "Potency", "result": "inactive"}]}
{"molecule": "Cc1cccc2sc3nncn3c12", "values": [{"measurement": "Potency", "result": "inactive"}]}
{"molecule": "COP(=S)(OC)Oc1c(Cl)cc(C)cc1Cl", "values": [{"measurement": "Potency", "result": "inactive"}]}
{"molecule": "SCc1ccco1", "values": [{"measurement": "Potency", "result": "inactive"}]}
{"molecule": "CC(C)=CCOc1c2occc2cc2ccc(=O)oc12", "values": [{"measurement": "Potency", "result": "inactive"}]}
{"molecule": "CNCC(=O)c1ccc(O)c(O)c1", "values": [{"measurement": "Potency", "result": "0.531 µM (active)"}]}
{"molecule": "CCOP(=O)(OCC)O/C(=C/Cl)c1ccc(Cl)cc1Cl", "values": [{"measurement": "Potency", "result": "inactive"}]}
{"molecule": "COC(=O)N(C(=O)N1CO[C@@]2(C(=O)OC)Cc3cc(Cl)ccc3C2=N1)c1ccc(OC(F)(F)F)cc1", "values": [{"measurement": "Potency", "result": "inactive"}]}
{"molecule": "CC(Cc1ccc2c(c1)OCO2)NO", "note": "(stereo not drawn)", "values": [{"measurement": "Potency", "result": "inactive"}]}
{"molecule": "CCOc1cc(OP(=S)(OC)OC)nc(CC)n1", "values": [{"measurement": "Potency", "result": "inactive"}]}
{"molecule": "CC1(C)[C@H](C=C(Cl)Cl)[C@@H]1C(=O)O[C@@H](C#N)c1cccc(Oc2ccccc2)c1", "values": [{"measurement": "Potency", "result": "inactive"}]}
{"molecule": "CN1COCN(Cc2cnc(Cl)s2)/C1=N\\[N+](=O)[O-]", "values": [{"measurement": "Potency", "result": "inactive"}]}
{"molecule": "N#C/C(N)=C(/N)C#N", "values": [{"measurement": "Potency", "result": "inactive"}]}
{"molecule": "O=c1[nH]oc2c1CCNC2", "values": [{"measurement": "Potency", "result": "inactive"}]}
